AmpC inh no detg: blocks E. coli AmpC beta-lactamase in detergent-free assay; P00811; AmpC nitrocefin hydrolysis, absorbance 480 nm, 0.0001% Triton; Potency, µM (doses to about 57.1 µM), for the others: top-dose activity change, negative = inhibition, usual class: inhibitors; actives 0.52% (n = 330,000); AID 485341;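 further: plate controls were no compound for no effect and no enzyme for full effect; nearly all actives have a fitted effect of over 20% in size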
Target sequence (P00811 whole entry, looked up): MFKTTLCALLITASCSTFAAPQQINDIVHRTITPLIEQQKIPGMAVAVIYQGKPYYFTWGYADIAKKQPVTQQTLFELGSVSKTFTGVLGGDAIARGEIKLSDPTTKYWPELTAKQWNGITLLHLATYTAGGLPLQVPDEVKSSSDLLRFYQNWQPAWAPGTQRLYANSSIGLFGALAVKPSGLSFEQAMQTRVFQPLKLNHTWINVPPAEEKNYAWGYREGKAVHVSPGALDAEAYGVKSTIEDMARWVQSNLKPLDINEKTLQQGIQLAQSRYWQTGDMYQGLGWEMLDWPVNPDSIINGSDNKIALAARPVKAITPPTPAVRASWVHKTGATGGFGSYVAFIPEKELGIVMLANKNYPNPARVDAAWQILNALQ
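20 mM phosphate pH 7.0 + 0.01% (detergent screen) or 0.0001% Triton X-100; 5.3 nM AmpC reagent; cpd preinc 15 min RT; nitrocefin (800 uM stock) to start; A480 q20 s × 4 min; Activity was normalised to no-enzyme and no-compound control wells.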
AmpC inh detg: inhibitors of E. coli AmpC beta-lactamase with detergent; P00811; AmpC hydrolysis of nitrocefin, absorbance 480 nm, 0.01% Triton; Potency, µM (series often up to 114 µM), inactives show top-dose activity change, negative = inhibition, most hits filed as inhibitors; actives 0.041% (n = 370,000);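 further: 0% = no-compound wells and -100% = no-enzyme wells; nearly all actives have a fitted effect of over 25% in size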
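20 mM phosphate pH 7.0 + 0.01% (detergent screen) or 0.0001% Triton X-100; 5.3 nM AmpC reagent; cpd preinc 15 min RT; nitrocefin (800 uM stock) to start; A480 q20 s × 4 min; Activity was normalised to no-enzyme and no-compound control wells.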
Giardia FBPA inh: Giardia lamblia aldolase inhibition | A8B2U2 | Potency, µM (top dose mostly 59.6 µM), without a hit: top-dose activity, negative = inhibition, most hits filed as inhibitors | AID 2451 | actives 0.71% (n = 290,000) | purified Giardia FBPA; further: nearly all actives have a fitted effect of over 55% in size
Target sequence (A8B2U2 whole entry, looked up): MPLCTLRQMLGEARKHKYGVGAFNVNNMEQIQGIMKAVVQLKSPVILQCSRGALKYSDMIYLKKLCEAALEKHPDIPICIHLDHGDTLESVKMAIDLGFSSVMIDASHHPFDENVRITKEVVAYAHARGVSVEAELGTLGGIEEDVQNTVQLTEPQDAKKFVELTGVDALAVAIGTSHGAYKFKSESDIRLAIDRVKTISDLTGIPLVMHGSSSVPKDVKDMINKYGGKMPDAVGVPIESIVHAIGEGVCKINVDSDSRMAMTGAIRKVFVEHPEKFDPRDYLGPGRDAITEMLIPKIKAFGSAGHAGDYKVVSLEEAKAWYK
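Giardia FBPA (40 nM reagent) was preincubated 10 min at RT with compound (up to 57.5 uM final), then substrate plus GAPDH/TPI/NAD/arsenate coupling system with diaphorase/resazurin was added; resorufin fluorescence (525/598 nm) was read after 20 min.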
RE007 growth inh: less growth of the S. pombe RE007 Vpr strain. S. pombe RE007 Vpr strain, BacTiter-Glo ATP luminescence, 24 h. actives 0.21% (n = 360,000). Potency, µM (highest dose often 92.2 µM), without a hit: top-dose activity change, negative = less growth, actives largely listed as inhibitors. AID 651644; active means well fitted falling curve with a large enough effect; inconclusive means small, poorly fitted or top-dose-only effect; inactive means no such curve, though single readings can be large or run the other way; further: nearly all actives have a fitted effect of over 50% in size
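Fission yeast strain RE007, carrying one chromosomally integrated HIV-1 vpr copy, was seeded at OD 0.01 in PMG+AL medium with 23 nL pinned compound. After 24 h at 30 °C and 99% humidity, viability was read by BacTiter-Glo luminescence.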
Sm TGR inh: blocks Schistosoma mansoni thioredoxin glutathione reductase. AID 485364. purified TGR, DTNB reduction, TNB absorbance 405 nm. Q962Y6. actives 3% (n = 360,000). Potency, µM (series often up to 114 µM), inactives show top-dose activity change, negative = inhibition, hits mostly inhibitors; further: nearly all actives have a fitted effect of over 60% in size
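Kinetic colorimetric format: TGR-catalysed, NADPH-driven DTNB reduction monitored via TNB absorbance. Enzyme dispensed at 20 nM; compound exposure 15 min at room temperature before reaction start.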
Starred values were filed as active, the others as inactive; ? = inconclusive; / = no result shown; [ ] = another dose, or the depositor's remark. Shown are actives, neighbours in structure and some others; about 3.4% of the full set was active somewhere. Unless noted, the call rests on the fitted dose curve; in most records, active means well fitted curve in the direction sought with a large enough effect; inconclusive means small, poorly fitted or top-dose-only effect, or another doubt; inactive means no such curve, though single readings can be large; an effect the other way counts as inactive or inconclusive. Unless noted, on the % scale 0 is the no-effect control and ±100 the full control effect; potency means the concentration at half of the fitted maximal effect.

SMILES	AmpC inh no detg	AmpC inh detg	Giardia FBPA inh	RE007 growth inh	Sm TGR inh
O=C(N/C(=C\c1ccc(Cl)cc1)C(=O)N1CCOCC1)c1ccc([N+](=O)[O-])cc1	135%	-2%	12%	-1%	-7%
O=S(=O)(NCc1ccc(Cl)cc1)c1ccc(-c2cnc(C3CC3)o2)cc1	/	-12%	/	/	-2%
C=CCN=c1scc(-c2ccco2)n1/N=C/c1ccc(O)c(O)c1O	4.5µM*	2%	22µM*	-19%	0%
OCC1(Cc2ccccc2)CCN(Cc2ccc(-c3ccco3)cc2)CC1	93%	5%	0%	-6%	32µM*
C=CCNc1nc(Nc2ccc([N+](=O)[O-])cc2)nc(N2CCCC2)n1	-23%	0%	-12%	-1%	7%
C#CCNC(=O)C1=C[C@@H](C2CCCCC2)[C@H](CCCO)[C@@H](OCC)O1	98%	12%	0%	8%	40µM*
CC(=O)c1ccccc1NC(=O)COC(=O)C1=NN(c2ccccc2)C(=O)CC1	-1%	?	/	11%	0%
O=C(Nc1ccc2nc(-c3ccco3)c(-c3ccco3)nc2c1)NC1CC1	-35%	-7%	?	-5%	?
COc1ccc(NC(=O)c2ccc(Br)o2)cc1	20%	7%	-28%[89.2 µM]	-21%	1%
CN=c1nc(-c2ccccc2)n(-c2ccccc2)s1	-25%	-6%	-2%	-2%	1.1µM*
O=C(O)c1ccc2cccnc2n1	-12%	-2%	5.6µM*	9%	32µM*
Cc1ccc(NC(=O)NC2OC(=O)c3ccccc32)cc1 (stereo not given)	/	/	/	8%	/
COc1cccc(S(=O)(=O)Nc2ccc3c(c2)[C@@H]2C[C@H](CC(=O)NCCc4ccccc4)O[C@H](CO)[C@@H]2O3)c1	/	/	/	5%	/
COc1ccc(/C(O)=C2\C(=O)C(=O)N(c3cc(C)on3)C2c2ccc(OC)c(OC)c2)cc1OC (stereo not given)	-12%	4%	3%	0%	-7%
COc1ccc(N2C(=O)/C(=C/C=C/c3ccccc3[N+](=O)[O-])C(=O)NC2=S)cc1	-59%	-9%	?	-8%	45µM*
CN1C(=O)C2(c3ccccc31)C1CCCC=C1C(C#N)=C(N)C2(C#N)C#N (stereo not given)	-51%	?	?	6%	20µM*
CCOC(=O)c1ccccc1OC(=O)CS(=O)c1ccccc1[N+](=O)[O-] (stereo not given)	-3%	2%	-3%	4%	/
COCCn1c(=N)c(C(=O)NC(C)c2ccccc2)cc2c(=O)n3cc(C)ccc3nc21 (stereo not given)	/	3%	/	/	3%
O=C(/C=C/c1ccco1)N(Cc1ccccc1F)C1CCS(=O)(=O)C1 (stereo not given)	4%	-11%	9%	0%	10µM*
COc1cc(-c2nnc(NC(=O)CCS(=O)(=O)c3ccccc3)o2)cc(OC)c1OC	-13%	5%	/	2%	28µM*
CC(=C/c1ccco1)/C=N/NC(=O)Cc1cccn1C	-19%	-11%	?	-8%	45µM*
COC(=O)c1scc(C#N)c1N/N=C(\C#N)S(=O)(=O)c1ccc(Cl)cc1	-27%	5%	17%	-5%	32µM*
CC(=O)Nc1ccc(S(=O)(=O)NNc2cccc(C)c2)cc1	-21%	0%	/	-14%	14µM*
C=CCOC(=O)C1=C(C)OC(N)=C(C#N)C1c1ccc2c(c1)OCO2 (stereo not given)	5%	-12%	-16%	9%	-12%
CCN1c2ccccc2N(C)C1(C)c1ccccc1 (stereo not given)	33%	?	?	?	35µM*
SMILES	AmpC inh no detg	AmpC inh detg	Giardia FBPA inh	RE007 growth inh	Sm TGR inh
Clc1cccc(C2Nc3cccc4cccc(c34)N2)c1	-29%	5%	-27%	6%	3.2µM*
CCc1nnc(NC(=O)CN2CCN(Cc3cccc(F)c3)CC2)s1	-19%	4%	/	15%	-34%
Cc1ccc(CNC(=O)C2CC3Cn4c(nc5cc(Cl)c(Cl)cc54)C3N2C)o1 (stereo not given)	43%	-7%	-4%	2%	45µM*
O=[N+]([O-])c1ccc(NC(=S)NCc2ccncc2)cc1	-36%	5%	2%	-15%	-35%
CS(=O)(=O)c1ccc(C(=O)Nc2nc(-c3ccco3)c(-c3ccco3)s2)cc1	-42%	0%	/	-16%	3.5µM*
O=S(=O)(c1ccccc1)c1nc(-c2ccc(F)cc2)oc1NCC1CCCO1 (stereo not given)	-8%	-5%	/	15%	45µM*
O=c1cccc2n1CC1CC2CN(S(=O)(=O)c2ccc(F)cc2)C1 (stereo not given)	-43%	1%	1%	-3%	/
COC(=O)CCCC1=CC2=C(c3ccccc3)C(=O)C(C)(OC(=O)C3CCCC3)C(=O)C2=CN1CC1CC1 (stereo not given)	107%	-11%	?	0%	28µM*
Cc1cccc(-n2c(-c3ccco3)nc3ccccc3c2=O)c1C	7%[2.29 µM]	9%	14%	4%	-35%
Cc1ccc(Cl)cc1N1CCN(C(=O)C2CCN(c3nnc(-n4cccc4)s3)CC2)CC1	1.8µM*	?	5%	-4%	1%
Cc1cc(C)cc(OCC(=O)Nc2ccc(-c3nc4ccccc4s3)cc2)c1	/	2%	/	/	2%
CC1CSc2nc3sc4c(c3c(=O)n21)CCCC4 (stereo not given)	4%	-5%	0%	22µM*	0%
CN(C)CCCn1c(-c2ccccc2)nc(=S)c2c1CCCC2	-19%	-1%	-1%	8%	45µM*
CC(C)c1nnc(NC(=O)c2nc(S(=O)(=O)Cc3ccccc3)ncc2Cl)s1	-28%	?	/	10%	40µM*
CCC(C)(C)n1nnnc1C(c1cc2cc(C)cc(C)c2[nH]c1=O)N1CCN(C(=O)c2ccco2)CC1 (stereo not given)	36%	-1%	0%	14%	18µM*
C#Cc1ccc([C@H]2C=C(C(=O)N3CCN(Cc4ccccc4)CC3)O[C@@H](OCc3ccc(CO)cc3)C2)cc1	75%	-4%	-4%	-28%	45µM*
CC1CCN(S(=O)(=O)c2ccc(NC(=O)C3CSC4(C)CCC(=O)N34)cc2)CC1 (stereo not given)	14µM*	?	/	-8%	-6%
O=C(O)c1ccc(N/N=C/c2ccncc2)cc1	-2%	?	4µM*	-16%	4%
CCC(=O)Nc1cc(C(F)(F)F)ccc1N1CCOCC1	-6%	-5%	6%	21%	0%
O=C(O)CSc1cc(NS(=O)(=O)c2ccc(Cl)cc2)c2ccccc2c1O	-46%	5%	4µM*	?	7.1µM*
COC(=O)C1=C(C)N(c2cccc(Cl)c2)C(=O)C1	-10%	4%	-4%	4%	-36%
CCOC(=O)c1cc2c(ccn2-c2ccc(F)cc2)n1CC(=O)N(CC)CC	172%	2%	-14%	15%	2%
O=C(O)CCc1ccc(-c2ccccc2)n1CC(=O)O	-30%	?	10%	-7%	35µM*
